Experiment [1] deals with Mitogen-activated protein kinase 3 (Homo sapiens) (UniProt P27361). To be noted: at 1 µM.
Experiment [2] concerns the target SRSF protein kinase 3 (Homo sapiens) (UniProt Q9UPE1). The following applies: at 0.1 µM.
The target is the same in experiment [3]. The following applies: at 1 µM.
Experiment [4] has as its target Mitogen-activated protein kinase 14 (Homo sapiens) (UniProt Q16539). The following applies: at 0.1 µM.
Experiment [5] shares this target. The following applies: at 1 µM.
Experiment [6] has as its target Mitogen-activated protein kinase 11 (Homo sapiens) (UniProt Q15759). To be noted: at 0.1 µM.
For experiment [7] the target is unchanged. The following applies: at 1 µM.
Experiment [8] deals with T1, Mitogen-activated protein kinase 13 (Homo sapiens) (UniProt O15264).
T1 sequence (whole entry): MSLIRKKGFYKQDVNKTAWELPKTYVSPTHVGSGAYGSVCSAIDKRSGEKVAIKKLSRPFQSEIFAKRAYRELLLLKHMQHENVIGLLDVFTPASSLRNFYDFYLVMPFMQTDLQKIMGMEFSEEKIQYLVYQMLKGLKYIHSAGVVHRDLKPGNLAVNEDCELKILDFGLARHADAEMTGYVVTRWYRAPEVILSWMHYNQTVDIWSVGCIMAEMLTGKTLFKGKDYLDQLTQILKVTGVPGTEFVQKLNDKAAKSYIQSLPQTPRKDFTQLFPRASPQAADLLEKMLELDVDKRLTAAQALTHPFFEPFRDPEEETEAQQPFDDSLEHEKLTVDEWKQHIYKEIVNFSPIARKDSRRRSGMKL
To be noted: at 0.1 µM.

Experiment [9] deals with T1, Mitogen-activated protein kinase 13 (Homo sapiens). To be noted: at 1 µM.
Experiment [10] addresses T2, Mitogen-activated protein kinase 12 (Homo sapiens) (UniProt P53778).
T2 sequence (whole entry): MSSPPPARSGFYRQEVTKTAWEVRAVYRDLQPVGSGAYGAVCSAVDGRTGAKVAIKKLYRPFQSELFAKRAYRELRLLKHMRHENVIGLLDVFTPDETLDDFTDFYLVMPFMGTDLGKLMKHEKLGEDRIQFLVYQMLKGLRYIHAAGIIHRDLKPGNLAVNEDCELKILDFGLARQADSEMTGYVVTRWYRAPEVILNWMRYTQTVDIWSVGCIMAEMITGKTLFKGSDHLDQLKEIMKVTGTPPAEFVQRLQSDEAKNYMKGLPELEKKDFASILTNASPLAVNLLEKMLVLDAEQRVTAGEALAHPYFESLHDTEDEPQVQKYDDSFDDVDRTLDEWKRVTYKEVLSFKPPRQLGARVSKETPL
The following applies: at 0.1 µM.

The target in experiment [11] is T2, Mitogen-activated protein kinase 12 (Homo sapiens). The following applies: at 1 µM.
The target of experiment [12] is SRSF protein kinase 1 (Homo sapiens) (UniProt Q96SB4). To be noted: at 0.1 µM.
SRSF protein kinase 1 (Homo sapiens), sequence (Q96SB4 whole entry): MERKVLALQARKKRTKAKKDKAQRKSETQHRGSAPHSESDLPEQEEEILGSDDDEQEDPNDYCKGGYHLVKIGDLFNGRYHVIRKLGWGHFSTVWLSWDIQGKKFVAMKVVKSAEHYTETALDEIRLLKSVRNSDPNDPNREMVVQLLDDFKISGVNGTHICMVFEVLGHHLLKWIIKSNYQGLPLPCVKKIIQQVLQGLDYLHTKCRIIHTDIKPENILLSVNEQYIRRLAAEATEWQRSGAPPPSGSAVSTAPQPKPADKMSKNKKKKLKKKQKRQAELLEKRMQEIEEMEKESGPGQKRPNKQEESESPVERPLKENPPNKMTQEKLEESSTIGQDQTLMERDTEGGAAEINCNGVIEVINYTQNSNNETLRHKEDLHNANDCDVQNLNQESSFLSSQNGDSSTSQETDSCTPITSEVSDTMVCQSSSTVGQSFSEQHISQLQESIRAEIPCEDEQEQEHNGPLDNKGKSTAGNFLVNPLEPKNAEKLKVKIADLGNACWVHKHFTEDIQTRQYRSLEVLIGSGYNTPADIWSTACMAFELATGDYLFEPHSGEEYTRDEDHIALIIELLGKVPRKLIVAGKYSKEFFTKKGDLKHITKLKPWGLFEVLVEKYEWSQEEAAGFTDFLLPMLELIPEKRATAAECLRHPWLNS
The target is the same in experiment [13]. The following applies: at 1 µM.
In experiment [14] the target is Phosphatidylinositol 4,5-bisphosphate 3-kinase catalytic subunit alpha isoform (Homo sapiens) (UniProt P42336). The following applies: at 0.1 µM.
Phosphatidylinositol 4,5-bisphosphate 3-kinase catalytic subunit alpha isoform (Homo sapiens), sequence (P42336 whole entry, canonical isoform): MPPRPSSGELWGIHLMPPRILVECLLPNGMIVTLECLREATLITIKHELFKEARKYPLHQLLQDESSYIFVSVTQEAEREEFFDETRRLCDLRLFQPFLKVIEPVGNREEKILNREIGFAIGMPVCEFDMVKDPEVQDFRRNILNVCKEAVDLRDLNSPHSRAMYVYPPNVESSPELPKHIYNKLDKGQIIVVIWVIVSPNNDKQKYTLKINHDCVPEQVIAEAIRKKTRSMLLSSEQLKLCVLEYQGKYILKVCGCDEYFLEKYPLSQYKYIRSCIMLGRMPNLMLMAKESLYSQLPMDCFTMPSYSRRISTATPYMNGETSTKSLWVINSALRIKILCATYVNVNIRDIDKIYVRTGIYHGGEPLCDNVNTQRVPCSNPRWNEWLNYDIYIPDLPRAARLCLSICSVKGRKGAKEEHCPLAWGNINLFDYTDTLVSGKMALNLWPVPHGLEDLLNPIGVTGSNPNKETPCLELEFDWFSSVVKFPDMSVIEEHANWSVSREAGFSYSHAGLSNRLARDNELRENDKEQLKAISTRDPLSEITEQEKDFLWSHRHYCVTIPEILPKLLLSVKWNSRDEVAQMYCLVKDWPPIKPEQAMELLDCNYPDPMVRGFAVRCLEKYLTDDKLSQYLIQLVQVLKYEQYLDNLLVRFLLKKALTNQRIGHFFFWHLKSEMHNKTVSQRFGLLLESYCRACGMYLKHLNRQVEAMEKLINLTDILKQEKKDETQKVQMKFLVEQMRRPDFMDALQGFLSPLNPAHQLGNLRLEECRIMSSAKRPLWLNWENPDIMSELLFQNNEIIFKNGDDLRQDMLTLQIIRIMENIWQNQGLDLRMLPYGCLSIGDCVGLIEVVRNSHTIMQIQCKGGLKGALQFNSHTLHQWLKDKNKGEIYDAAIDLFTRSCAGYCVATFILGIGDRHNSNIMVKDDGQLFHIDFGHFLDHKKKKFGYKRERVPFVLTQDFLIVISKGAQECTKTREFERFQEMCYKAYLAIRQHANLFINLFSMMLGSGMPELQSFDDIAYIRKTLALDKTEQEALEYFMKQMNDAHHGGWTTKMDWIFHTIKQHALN
Experiment [15] has the same target. The following applies: at 1 µM.
The target in experiment [16] is T3, Phosphatidylinositol 4,5-bisphosphate 3-kinase catalytic subunit delta isoform (Homo sapiens) (UniProt O00329).
T3 sequence (whole entry): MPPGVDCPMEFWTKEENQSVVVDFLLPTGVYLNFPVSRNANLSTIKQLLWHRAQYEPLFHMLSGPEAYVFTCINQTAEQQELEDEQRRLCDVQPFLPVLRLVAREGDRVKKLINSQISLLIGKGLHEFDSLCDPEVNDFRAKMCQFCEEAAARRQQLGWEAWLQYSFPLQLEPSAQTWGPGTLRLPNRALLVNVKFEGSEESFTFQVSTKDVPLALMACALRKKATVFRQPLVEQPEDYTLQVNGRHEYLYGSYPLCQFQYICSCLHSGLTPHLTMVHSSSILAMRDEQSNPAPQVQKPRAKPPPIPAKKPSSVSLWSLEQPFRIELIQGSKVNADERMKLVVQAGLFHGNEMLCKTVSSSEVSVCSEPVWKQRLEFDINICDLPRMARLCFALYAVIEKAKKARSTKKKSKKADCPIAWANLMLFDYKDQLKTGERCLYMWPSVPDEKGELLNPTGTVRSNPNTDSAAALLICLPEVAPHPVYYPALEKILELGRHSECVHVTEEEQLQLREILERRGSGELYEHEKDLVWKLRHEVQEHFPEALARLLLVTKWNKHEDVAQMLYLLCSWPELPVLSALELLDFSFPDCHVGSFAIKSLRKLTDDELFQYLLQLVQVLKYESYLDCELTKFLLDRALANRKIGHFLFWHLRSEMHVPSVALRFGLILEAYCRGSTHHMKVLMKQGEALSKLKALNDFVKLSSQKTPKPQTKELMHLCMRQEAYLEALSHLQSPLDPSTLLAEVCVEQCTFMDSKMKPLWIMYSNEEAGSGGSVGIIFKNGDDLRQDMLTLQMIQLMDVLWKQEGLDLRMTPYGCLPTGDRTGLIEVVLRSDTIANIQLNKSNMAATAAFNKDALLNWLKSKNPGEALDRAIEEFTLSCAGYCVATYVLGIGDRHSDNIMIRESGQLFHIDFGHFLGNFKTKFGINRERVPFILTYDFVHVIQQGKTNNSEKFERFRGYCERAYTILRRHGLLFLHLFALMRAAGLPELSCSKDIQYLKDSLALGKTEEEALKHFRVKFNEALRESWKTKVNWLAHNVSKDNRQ
The following applies: at 0.1 µM.

Experiment [17] has as its target T3, Phosphatidylinositol 4,5-bisphosphate 3-kinase catalytic subunit delta isoform (Homo sapiens). The following applies: at 1 µM.
The target in experiment [18] is Phosphatidylinositol 4-kinase beta (Homo sapiens) (UniProt Q9UBF8). To be noted: at 0.1 µM.
Phosphatidylinositol 4-kinase beta (Homo sapiens), sequence (Q9UBF8 2-816 limits assumed): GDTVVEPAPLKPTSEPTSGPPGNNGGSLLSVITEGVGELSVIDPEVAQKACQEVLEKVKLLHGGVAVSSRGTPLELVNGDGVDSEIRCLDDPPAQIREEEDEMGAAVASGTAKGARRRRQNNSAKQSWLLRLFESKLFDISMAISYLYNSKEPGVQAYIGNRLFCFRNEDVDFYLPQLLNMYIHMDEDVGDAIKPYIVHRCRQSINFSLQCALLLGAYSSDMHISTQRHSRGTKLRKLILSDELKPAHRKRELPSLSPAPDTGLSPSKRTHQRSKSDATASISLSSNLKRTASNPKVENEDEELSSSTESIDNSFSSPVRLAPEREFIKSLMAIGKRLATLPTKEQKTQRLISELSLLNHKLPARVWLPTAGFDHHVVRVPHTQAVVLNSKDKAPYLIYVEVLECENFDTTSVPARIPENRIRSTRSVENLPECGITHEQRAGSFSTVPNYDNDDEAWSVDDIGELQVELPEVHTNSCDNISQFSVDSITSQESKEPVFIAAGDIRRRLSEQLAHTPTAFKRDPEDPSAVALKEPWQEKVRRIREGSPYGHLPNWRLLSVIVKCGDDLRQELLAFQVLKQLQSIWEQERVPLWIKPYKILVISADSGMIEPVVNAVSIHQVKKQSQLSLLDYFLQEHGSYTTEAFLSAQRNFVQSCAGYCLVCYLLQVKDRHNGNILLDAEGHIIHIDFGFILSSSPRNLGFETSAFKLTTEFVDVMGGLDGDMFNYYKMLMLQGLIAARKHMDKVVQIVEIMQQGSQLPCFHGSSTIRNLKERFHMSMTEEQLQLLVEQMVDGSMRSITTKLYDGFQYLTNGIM
Experiment [19] has the same target. The following applies: at 1 µM.
In experiment [20] the target is Sphingosine kinase 1 (Homo sapiens) (UniProt Q9NYA1). To be noted: at 0.1 µM.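 Note: mean percent inhibition of SPHK1 activity, measured within the GSK PKIS screening panel.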
Sphingosine kinase 1 (Homo sapiens), sequence (Q9NYA1 whole entry): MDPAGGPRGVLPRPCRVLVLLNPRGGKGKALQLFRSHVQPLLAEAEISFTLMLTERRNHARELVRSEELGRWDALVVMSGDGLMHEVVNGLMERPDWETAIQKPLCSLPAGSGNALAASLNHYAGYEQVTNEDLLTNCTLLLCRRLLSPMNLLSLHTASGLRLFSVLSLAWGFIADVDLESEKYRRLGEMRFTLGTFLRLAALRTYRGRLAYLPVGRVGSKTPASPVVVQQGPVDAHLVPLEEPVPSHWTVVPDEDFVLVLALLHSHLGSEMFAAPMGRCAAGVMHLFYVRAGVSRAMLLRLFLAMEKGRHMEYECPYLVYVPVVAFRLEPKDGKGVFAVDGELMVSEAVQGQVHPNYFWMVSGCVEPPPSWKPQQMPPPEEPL

Mitogen-activated protein kinase 3 (Homo sapiens), sequence (P27361 whole entry): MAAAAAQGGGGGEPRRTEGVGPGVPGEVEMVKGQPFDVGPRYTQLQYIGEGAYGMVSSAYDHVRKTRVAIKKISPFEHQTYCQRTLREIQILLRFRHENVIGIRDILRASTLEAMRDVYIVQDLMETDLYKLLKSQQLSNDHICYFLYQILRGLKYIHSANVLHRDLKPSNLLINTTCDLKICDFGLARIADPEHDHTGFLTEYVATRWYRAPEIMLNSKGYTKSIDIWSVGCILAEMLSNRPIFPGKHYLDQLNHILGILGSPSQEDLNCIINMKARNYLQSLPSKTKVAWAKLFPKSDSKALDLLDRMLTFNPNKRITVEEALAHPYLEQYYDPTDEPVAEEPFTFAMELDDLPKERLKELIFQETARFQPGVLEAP
SRSF protein kinase 3 (Homo sapiens), sequence (Q9UPE1 whole entry): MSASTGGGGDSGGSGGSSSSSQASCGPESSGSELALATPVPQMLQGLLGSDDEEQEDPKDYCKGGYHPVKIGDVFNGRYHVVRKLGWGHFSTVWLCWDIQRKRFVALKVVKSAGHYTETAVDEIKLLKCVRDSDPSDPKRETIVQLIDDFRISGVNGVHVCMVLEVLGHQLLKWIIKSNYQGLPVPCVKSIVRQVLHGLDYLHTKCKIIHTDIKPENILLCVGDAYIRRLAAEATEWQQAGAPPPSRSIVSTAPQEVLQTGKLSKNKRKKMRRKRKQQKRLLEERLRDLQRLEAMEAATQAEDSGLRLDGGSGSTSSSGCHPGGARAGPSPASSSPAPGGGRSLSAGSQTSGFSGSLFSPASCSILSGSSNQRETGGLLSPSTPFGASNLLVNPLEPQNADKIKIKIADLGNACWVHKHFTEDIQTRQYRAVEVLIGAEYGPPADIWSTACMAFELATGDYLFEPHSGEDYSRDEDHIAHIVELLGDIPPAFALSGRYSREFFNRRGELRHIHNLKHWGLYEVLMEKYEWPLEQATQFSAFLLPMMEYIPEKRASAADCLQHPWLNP
Mitogen-activated protein kinase 11 (Homo sapiens), sequence (Q15759 whole entry): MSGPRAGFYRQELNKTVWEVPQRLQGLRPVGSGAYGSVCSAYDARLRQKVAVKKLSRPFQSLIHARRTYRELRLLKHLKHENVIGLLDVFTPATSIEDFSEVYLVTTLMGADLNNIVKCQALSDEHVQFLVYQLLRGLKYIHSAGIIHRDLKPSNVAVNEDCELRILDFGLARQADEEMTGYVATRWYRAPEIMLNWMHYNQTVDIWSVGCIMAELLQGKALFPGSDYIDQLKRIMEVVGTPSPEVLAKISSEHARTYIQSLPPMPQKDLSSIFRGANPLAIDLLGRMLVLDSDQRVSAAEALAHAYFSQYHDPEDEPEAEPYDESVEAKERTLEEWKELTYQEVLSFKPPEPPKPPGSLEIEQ
Mitogen-activated protein kinase 14 (Homo sapiens), sequence (Q16539 whole entry): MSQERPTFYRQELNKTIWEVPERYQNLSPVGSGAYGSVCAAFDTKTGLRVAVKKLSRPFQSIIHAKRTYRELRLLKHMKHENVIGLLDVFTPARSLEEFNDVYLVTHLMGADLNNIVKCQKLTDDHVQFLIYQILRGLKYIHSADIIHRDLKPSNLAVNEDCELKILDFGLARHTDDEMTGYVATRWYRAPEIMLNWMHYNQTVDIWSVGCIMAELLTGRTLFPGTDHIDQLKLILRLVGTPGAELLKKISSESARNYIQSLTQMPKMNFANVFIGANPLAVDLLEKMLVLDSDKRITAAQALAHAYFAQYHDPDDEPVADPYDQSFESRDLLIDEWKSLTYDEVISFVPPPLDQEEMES

For `COc1cccc(-c2c[nH]c3c(N/N=C/c4ccncc4)ncnc23)c1`, the inhibition in [1] worked out at 6.39%; in experiment [2], 1.36%; in experiment [3], 1.67%; in [4], 7.04%; in experiment [5], 13.3%; in experiment [6] it was 2.44%. The inhibition came to 7.25% in [7]; 6.19% in experiment [8]; 38.2% in [9]; 1.88% in [10]; 14.7% in [11]; 0.71% in experiment [12]. Besides, the inhibition in [13] was -1.68%; in experiment [14] it was 1.14%; in experiment [15], 4.14%; in experiment [16] it was 0.94%; in experiment [17], 3.3%; in experiment [18], -3.02%. Moreover, the inhibition in [19] was 0.08%; in [20], -4.21%.
Consider `CC1=C(C(=O)Nc2cc(Cl)c3[nH]ncc3c2)C(c2ccc(C(F)(F)F)cc2)CC(=O)N1` (stereo not given), for which the inhibition in experiment [1] is 21.8%; in [2] it was -1.32%; in experiment [3] it was -2.71%; in [4], -3.41%; in experiment [5], 6.81%; in experiment [6], 1.37%. Further, the inhibition in [7] was 2.31%; in [8] it was 0.32%; in [9], 4.12%; in experiment [10], 2.56%; in experiment [11], 2.49%; in experiment [12] it was -1.04%. Besides, the inhibition in [13] was -1.39%; in experiment [14] it was 2.86%; in experiment [15], 6.37%; in experiment [16], 1.38%; in experiment [17], 4.61%; in experiment [18] it was 3.72%. Besides, the inhibition in experiment [19] came to 1.77%; in experiment [20] it was 6.22%.
Regarding `CN1CCC(n2cnc(-c3ccc(F)cc3)c2-c2ccnc(Nc3ccccc3)n2)CC1`, the inhibition in experiment [1] is 6.33%; in experiment [2] it was 0.1%; in experiment [3] it was -0.07%; in [4] it was 84.1%; in [5], 90.8%; in experiment [6], 50.7%. Also, the inhibition in [7] is 81.4%; in experiment [8], 3.08%; in [9], 22.5%; in [10] it was 3.56%; in [11], 9.03%; in experiment [12], -1.25%. Also, the inhibition was -1.27% in experiment [13]; 1.36% in experiment [14]; 1.8% in experiment [15]; -0.07% in experiment [16]; 4.79% in experiment [17]; -0.93% in [18]. In addition, the values for the inhibition in [19] and in experiment [20] were 1.36% and 1.77%, respectively.
With `O=C(O[C@H]1CN[C@H](C#Cc2cc3ncnc(Nc4ccc(Cc5ccccc5)cc4)c3s2)C1)N1CCOCC1`, the inhibition in [1] was 2.11%; in experiment [2] it was -2.44%; in experiment [3] it was -1.14%; in experiment [4], 4.54%; in [5], 2.37%; in experiment [6], 0.92%. The inhibition was 4.95% in experiment [7]; 2.02% in [8]; 0.36% in [9]; 1.75% in experiment [10]; 1.72% in experiment [11]; -2.56% in experiment [12]. The inhibition in experiment [13] was -2.4%; in experiment [14], 3.61%; in [15], 11.2%; in experiment [16], 1.42%; in [17], 8.98%; in experiment [18], 0.59%. In addition, the inhibition in experiment [19] was -0.78%; in experiment [20], 0.79%.
For the molecule `CS(=O)(=O)CCNCc1ccc(-c2ccc3ncnc(Nc4ccc(OCc5ccccc5)c(C(F)(F)F)c4)c3c2)o1`, the inhibition in [1] is 3.07%; in [2] it was -3%; in experiment [3], -1.24%; in experiment [4], 5.55%; in experiment [5], 2.96%; in experiment [6] it was 4.3%. Moreover, the inhibition in experiment [7] was 5.41%; in [8], 3.67%; in [9], 2.13%; in experiment [10], 2.6%; in experiment [11], 2.8%; in experiment [12], -2.41%. The inhibition in experiment [13] is -1.93%; in experiment [14], 4.02%; in experiment [15], 4.89%; in experiment [16] it was 0.55%; in [17], 2.2%; in experiment [18], -0.29%. The figures for the inhibition in experiment [19] and in experiment [20] were 1.06% and 0.51%, respectively.
On to `COc1cc(N2CCN(C(C)C)CC2)ccc1Nc1nc(Nc2ccc(F)cc2C(N)=O)c2cc[nH]c2n1`, for which the inhibition in [1] came out at 5.68%; in experiment [2], 4.97%; in experiment [3], 4.84%; in [4] it was 4.36%; in [5], 8.96%; in experiment [6], 1.51%. Also, the inhibition in [7] is 9.48%; in experiment [8], 0.06%; in experiment [9], 2.28%; in experiment [10], 0.86%; in [11], 2.22%; in experiment [12], -2.51%. For the same molecule, the inhibition is 1.46% in [13]; 0.53% in experiment [14]; 0.95% in [15]; -1.34% in experiment [16]; 2.71% in experiment [17]; 0.5% in experiment [18]. Besides, the inhibition in experiment [19] is -1.98%; in experiment [20] it was 0.81%.
For `NS(=O)(=O)c1ccc(N/N=C2\C(=O)Nc3ccc4ncccc4c32)cc1`, the inhibition is 30.9% in experiment [1]; -0.65% in experiment [2]; -0.87% in [3]; 0.75% in experiment [4]; 12.3% in experiment [5]; 7.81% in experiment [6]. Moreover, the inhibition in experiment [7] was 26.7%; in experiment [8], 0.25%; in experiment [9] it was 10%; in [10], 3.34%; in [11] it was 18.9%; in experiment [12], -3.05%. For the same molecule, the inhibition in [13] is -3.18%; in experiment [14] it was 1.35%; in [15], 7.38%; in [16] it was 1.9%; in [17], 8.23%; in [18] it was 1.16%. Further, the inhibition in [19] is 0.49%; in experiment [20], -2.17%.

The record behind these values is ChEMBL document CHEMBL1961873, “Compounds: GSK PKIS; Assays: Nanosyn kinase panel” (2012).
